# An excerpt weighted towards active compounds, which were near 5.4% of everything screened.
# CSC inhib – cancer stem cell inhibition | cancer stem cell-like cells viability, luminescence | inhibition, % at 7.5 µM | 300,000 tested, 1.1% active; in the data active = inhibition above about 75%; inconclusive = no clear call, values can overlap the other calls; tested in HMLE shEcad cells
# SKKanGAS inh – blocks kanamycin growth of S. pyogenes SKKanGAS strain. inhibition, % at 7.5 µM. BacTiter-Glo, 6 h. AID 1662. 300,000 tested, 1.3% active;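 active = mean replicate score, as percent of positive control median, at least 50; inconclusive = mean below 50 but one replicate at or above 50; inactive = mean and every replicate below 50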;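 note: strain carries kanamycin resistance gene driven by streptokinase promoter and grows in 40 µg/ml kanamycin; loss of luminescence reflects streptokinase promoter inhibition or plain growth inhibition; 0% = median of DMSO wells and 100% = positive control at its reference dose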
# Beta apoptosis – beta cell apoptosis inhibition. INS-1E cytokine-induced death, ATP luminescence, 48 h; percent of positive-control rescue, neutral wells zero. protection from apoptosis, % (test concentration not listed). 300,000 tested, 0.8% active. AID 435005;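 active = Every replicate reaches about 75%, or at least half do and their mean reaches it too, limit read from the data; inconclusive = At least half of replicates reach the limit but their mean does not; inactive = Under half of replicates reach the limit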;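 note: 0% = cytokine-treated negative control wells and 100% = positive control rescue; higher means more ATP so stronger rescue from cytokine killing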
# MPTP block – blocks calcium-induced mitochondrial swelling. inhibition, % at 10 µM. 360,000 tested, 1.4% active. isolated mouse mitochondria, Ca2+ swelling absorbance, 30 min. AID 602449;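 active = inhibition of 50% or more, scaled per plate between neutral and stimulator controls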;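 note: 0% = DMSO wells given calcium and 100% = 1 mM EGTA wells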
# Mdm2 MdmX PPI – human Mdm2/MdmX binding inhibition; SaOS-2 split-luciferase Mdm2/MdmX complementation, luminescence; inhibition, % at 8 µM; 330,000 tested, 3% active;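 active = inhibition of at least 50% at 8 µM in the primary screen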
# Target sequence (O15151 whole entry, looked up): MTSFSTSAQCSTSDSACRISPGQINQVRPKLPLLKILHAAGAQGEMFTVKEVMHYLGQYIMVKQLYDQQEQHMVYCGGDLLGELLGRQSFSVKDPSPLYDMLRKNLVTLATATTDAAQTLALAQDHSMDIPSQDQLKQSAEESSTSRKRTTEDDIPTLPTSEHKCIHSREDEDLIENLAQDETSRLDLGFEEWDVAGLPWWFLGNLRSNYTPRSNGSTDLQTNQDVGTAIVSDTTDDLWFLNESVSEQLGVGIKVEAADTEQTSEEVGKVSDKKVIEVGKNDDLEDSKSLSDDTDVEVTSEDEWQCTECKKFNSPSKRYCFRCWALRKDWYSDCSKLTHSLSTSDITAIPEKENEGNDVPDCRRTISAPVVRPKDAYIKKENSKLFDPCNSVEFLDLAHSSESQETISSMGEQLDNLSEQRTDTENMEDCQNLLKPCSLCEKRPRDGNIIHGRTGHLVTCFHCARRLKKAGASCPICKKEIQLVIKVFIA
# Target sequence (Q00987 whole entry, looked up): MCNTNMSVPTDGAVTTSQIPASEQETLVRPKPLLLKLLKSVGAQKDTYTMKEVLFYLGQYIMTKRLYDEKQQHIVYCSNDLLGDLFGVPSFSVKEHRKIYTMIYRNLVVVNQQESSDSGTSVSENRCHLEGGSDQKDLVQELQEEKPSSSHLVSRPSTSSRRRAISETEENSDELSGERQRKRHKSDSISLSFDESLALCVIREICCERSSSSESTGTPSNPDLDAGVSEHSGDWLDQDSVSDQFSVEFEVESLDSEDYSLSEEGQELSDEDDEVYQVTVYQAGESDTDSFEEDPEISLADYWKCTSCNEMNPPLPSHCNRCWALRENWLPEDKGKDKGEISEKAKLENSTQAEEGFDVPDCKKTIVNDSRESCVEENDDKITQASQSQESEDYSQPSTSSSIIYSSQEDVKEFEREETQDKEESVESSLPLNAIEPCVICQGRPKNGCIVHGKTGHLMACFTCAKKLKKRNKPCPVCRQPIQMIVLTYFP
# Calb FLC – C. albicans growth modulation with fluconazole; C. albicans CaCi-2 (fluconazole-resistant clinical isolate) + fluconazole, Alamar Blue growth, 48 h; growth inhibition, % (no concentration beside the values); 300,000 tested, 0.57% active; AID 1979;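 active = growth inhibition above about 58% in most replicates, limit read from the data, passing the limit was not always enough; inconclusive = exactly half the replicates above a set limit; inactive = most replicates below a set limit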;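 note: all wells also contain fluconazole at 8 µg/ml as a sub-toxic cotreatment; 0% = median of DMSO wells and 100% = median of geldanamycin control wells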
# Mdm2-MdmX conf – human Mdm2/MdmX binding inhibition, confirmed. shares compounds with Mdm2 MdmX PPI. luminescent assay. inhibition, % at 8 µM. 10,000 tested, 55% active; in the data active = inhibition above about 40%
# Full FLuc ctr – full-length luciferase inhibition in Mdm2/MdmX counter-screen; shares compounds with Mdm2 MdmX PPI; SaOS-2 full-length luciferase counterscreen, luminescence; inhibition, % at 8 µM; 6,200 tested, 77% active;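 active = mean inhibition at 8 µM reaching about 37%, which flags the compound as non-specific, limit read from the data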;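 note: p53-null SaOS-2 cells with luciferase driven by a doxycycline-inducible promoter; compound on cells about two nights before reading with doxycycline added after day one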
# The depositor's hits bear a star; ? = inconclusive; . = not tested or not shown.
SMILES,CSC inhib,SKKanGAS inh,Beta apoptosis,MPTP block,Mdm2 MdmX PPI,Calb FLC,Mdm2-MdmX conf,Full FLuc ctr
COc1ccc(OC)c(NC(=O)C2(C)CCN2CCc2ccccc2)c1 (stereo unspecified),.,.,.,1,.,.,.,.
Cc1ccc(NC(=O)c2cc3c(CO)cnc(C)c3oc2=Nc2cccc(C(N)=O)c2)cc1,4,4,3,2,78*,-3,64*,48*
Cc1ccc(NC(=S)NNC(=S)Nc2ccc(C)cc2C)cc1,4,37,-4,43,71*,50,52*,94*
N/C(=N\c1nc2ccccc2o1)NC(=O)c1cccc(Br)c1,1,2,10,1,59*,-7,13,.
O=C(NCc1ccco1)c1cccc2c1C(=O)c1ccc(/C=C/c3ccccc3)cc1S2(=O)=O,44,.,10,-1,53*,.,47*,69*
COc1ccc2cc(-c3ccccc3)ncc2c1,-3,3,5,4,-127,-4,.,.
COc1cccc(C(=O)N(Cc2ccccc2)Cc2cc3cc4c(cc3[nH]c2=O)OCCO4)c1,1,8,11,0,24,-13,.,.
Cc1ccc2ncnc(Nc3ccccc3)c2c1,33,-7,13,4,33,20,.,.
CCN(CC)C(=O)CSc1nnc(-c2cc3ccccc3cc2O)n1CC,-9,-1,1,15,6,5,.,.
COc1ccc(N2CC(O)=C(c3nc(-c4ccc(Br)cc4)cs3)C2=N)cc1,-10,11,-6,1,71*,-4,54*,75*
CC(=NNc1ccc([N+](=O)[O-])cn1)c1ccccc1,.,.,.,0,.,.,.,.
Cc1cccc(/C=C/C(=O)c2ccc([N+](=O)[O-])o2)c1,24,56*,117*,0,100*,7,100*,53*
O=C(c1ccco1)N(Cc1ccc2c(c1)OCO2)Cc1cc2cc3c(cc2[nH]c1=O)OCO3,-9,4,0,2,60*,-1,16,.
Cc1[nH][nH]c(=O)c1N=Nc1ccc(Cl)cc1,5,-11,-4,1,25,3,.,.
O=[N+]([O-])c1cccc(/C=N/Nc2nc(N3CCOCC3)nc(N3CCOCC3)n2)c1,-10,0,2,1,7,13,.,.
CCOP(=O)(/C(C#N)=C(/O)c1ccccc1)c1ccccc1 (stereo unspecified),-1,-1,.,2,14,-2,.,.
O=C(NNC(=O)c1cccnc1SCc1cccc([N+](=O)[O-])c1)c1ccccn1,.,75*,.,-3,55*,?,79*,21
O=C(CSc1ccc2nnc(-c3ccc(Cl)cc3)n2n1)N1CCCc2ccccc21,0,15,45,3,84*,13,35,90*
COc1nc(C)ccc1-c1noc(-c2ccco2)n1,-4,-12,-2,0,-128,7,.,.
COCCCNC(=O)/C=C1\Sc2ccccc2N(Cc2ccccc2F)C1=O,25,2,-16,1,88*,5,53*,38*
Cc1ccc(C)c(N2CCN(CCCNC(=O)Cn3cccc3C(=O)c3ccccc3C)CC2)c1,16,13,10,16,90*,2,66*,43*
Cc1ccc(C(=O)C2CCN(CC(=O)N3CCN(c4ccc(F)cc4)CC3)CC2)cc1,18,.,1,-2,26,-28,.,.
CCc1nnc(NC(=O)C2CCN(S(=O)(=O)c3ccc(C)cc3)CC2)s1,1,31,-7,1,53*,-2,-2,.
O=C(c1cccs1)N1CCN(C/C=C/c2ccccc2)CC1,-5,-4,-1,-1,-6,5,.,.
CC(C)c1nc2sc3c(NCc4ccccc4)ncnc3c2c2c1COC(C)(C)C2,29,10,-5,-5,18,-3,.,.
SMILES,CSC inhib,SKKanGAS inh,Beta apoptosis,MPTP block,Mdm2 MdmX PPI,Calb FLC,Mdm2-MdmX conf,Full FLuc ctr
COc1ccc(C(CNC(=O)c2ccc(S(=O)(=O)N3CCCC3)cc2)N(C)C)cc1OC (stereo unspecified),.,-1,-8,2,-12,-7,.,.
O=C(Cn1cncn1)N/N=C/c1cc([N+](=O)[O-])ccc1O,8,3,12,1,0,-4,.,.
COc1ccc(S(=O)(=O)Nc2ccc3cn[nH]c3c2)cc1C,.,8,-2,0,14,-8,.,.
Cn1c(O)c(/C=C2\C=Nc3ccccc32)sc1=Nc1ccc(C(=O)O)cc1,7,-12,-7,2,35,13,.,.
CC(C)CCNC(=O)Nc1ccc2c(c1)N(C)C(=O)CS2,-14,16,17,11,34,-29,.,.
CSc1nc2ccc(NS(=O)(=O)c3c(Cl)cccc3Cl)cc2s1,27,34,-6,1,-5,15,.,.
N#CCCn1cc(/C=C2\NC(=S)N(c3ccccc3)C2=O)c(-c2ccc(-c3ccccc3)cc2)n1,-2,9,6,3,63*,-9,19,.
CCN(CCNC(=O)C1CCN(Cc2nc(-c3cccc(Cl)c3)oc2C)CC1)c1ccccc1,22,-3,39,-3,52*,-23,51*,61*
O=C(N/N=C/c1ccc(Cl)c([N+](=O)[O-])c1)c1cc(-c2ccc3c4c(cccc24)CC3)n[nH]1,136*,17,4,2,100*,11,91*,61*
NS(=O)(=O)c1ccc(CCNC(=O)C(c2ccccc2)c2ccccc2)cc1,-4,2,-1,-3,-4,0,.,.
CC(c1ccccc1C(O)c1ccccc1)N(C)C (stereo unspecified),-1,2,-1,1,29,2,.,.
Cc1nnc2c3ccccc3c(-c3ccc(O)cc3)nn12,3,4,-6,2,66*,-8,33,62*
Nc1ccc(-c2nc3ccccc3[nH]2)cc1,5,-3,.,-1,-38,4,.,.
O=C(C1=C[C@@H](c2csc3ccccc23)C[C@@H](OCc2ccc(CO)cc2)O1)N1CCN(Cc2ccc3c(c2)OCO3)CC1,62,25,27,-4,54*,-3,46*,53*
Cc1nc2scc(-c3ccccc3)c2c(=O)n1N,.,3,0,0,0,-11,.,.
COc1ccc(Cc2nc3c4c(ncn3n2)Oc2ccc3ccccc3c2C4c2ccc(OC)c(OC)c2)cc1 (stereo unspecified),14,27,-13,1,33,19,.,.
COc1ccc2c(C(=O)NCc3ccc4c(c3)OCO4)c(-c3ccc(S(C)(=O)=O)cc3)sc2c1,.,.,?,0,84*,.,21,.
O=C(Nc1ccc(S(=O)(=O)Nc2cnc3ccccc3n2)cc1)c1ccc(Br)o1,-4,10,.,-2,5,-10,.,.
CCOc1ccccc1/C=C/c1cc(C(=O)O)c2ccccc2n1,-12,8,-4,1,1,7,.,.

# Source: PubChem
